In the supplement of paper PMC9262897, “Low-cost anti-mycobacterial drug discovery using engineered E. coli” (Nature Communications, 2022):
Counter-ions that a name gives are not always drawn. ± gives the standard deviation of the averaged measurements.

Tested on: E. coli TESEC Mtb Alr
Assay: growth (OD600 after 10 h); higher = more growth (less inhibition)
Details: compound 0.1 mM
Experimental: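 TESEC Mtb Alr E. coli, or the Alr+ wild-type control, in 384-well plates with Prestwick library compounds at 0.1 mM and 1% DMSO, across arabinose induction levels of 1E3 to 1E7 nM. Growth is read as OD600 after 10 h at 37 °C in triplicate biological replicates.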

[1] = arabinose 1000 nM, raw OD600 reference: median of DMSO wells 0.294, cell-free background 0.041
[2] = arabinose 10000 nM, raw OD600 reference: median of DMSO wells 0.264, cell-free background 0.041
[3] = arabinose 100000 nM, raw OD600 reference: median of DMSO wells 0.201, cell-free background 0.041
[4] = arabinose 1000000 nM, raw OD600 reference: median of DMSO wells 0.193, cell-free background 0.041
[5] = arabinose 10000000 nM, raw OD600 reference: median of DMSO wells 0.146, cell-free background 0.041

`NNc1nncc2ccccc12` [Hydralazine hydrochloride] gave a growth [1] of 0.262 ± 0.022, a growth [2] of 0.256 ± 0.0092 and a growth [3] of 0.174 ± 0.013. The growth [4] was 0.12 ± 0.0069 and the growth [5] was 0.13 ± 0.0019.

Work on `COc1ccc(-c2ccc3cc(C(=O)O)ccc3c2)cc1C12CC3CC(CC(C3)C1)C2` [Adapalene] yielded a growth [1] of 0.282 ± 0.014, a growth [2] of 0.26 ± 0.0041 and a growth [3] of 0.185 ± 0.013. The growth [4] was 0.223 ± 0.016 and the growth [5] was 0.125 ± 0.0023.

Compound `COc1ccc(CCN(C)CCCC(C#N)(c2ccc(OC)c(OC)c2)C(C)C)cc1OC` (stereo not given) [Verapamil hydrochloride] has a growth [1] of 0.25 ± 0.0055, a growth [2] of 0.27 ± 0.0044 and a growth [3] of 0.195 ± 0.0032. It also gave a growth [4] of 0.116 ± 0.0045 and a growth [5] of 0.149 ± 0.0027.

`CCCCC1=NC2(CCCC2)C(=O)N1Cc1ccc(-c2ccccc2-c2nnn[nH]2)cc1` [Irbesartan] gave a growth [1] of 0.227 ± 0.0037, a growth [2] of 0.21 ± 0.011 and a growth [3] of 0.121 ± 0.0023. The growth [4] was 0.0979 ± 0.0024 and the growth [5] was 0.13 ± 0.0027.

For `CC1(C)NC(=O)N(c2ccc([N+](=O)[O-])c(C(F)(F)F)c2)C1=O` [Nilutamide], the growth [1] was 0.273 ± 0.0069, the growth [2] was 0.256 ± 0.003 and the growth [3] was 0.189 ± 0.012. It also gave a growth [4] of 0.153 ± 0.0033 and a growth [5] of 0.142 ± 0.0062.

In the case of `O=P(O)(O)C(O)(Cc1cccnc1)P(=O)(O)O` [Risedronic acid monohydrate], the growth [1] is reported as 0.2984 ± 0.0028, the growth [2] is reported as 0.265 ± 0.0074 and the growth [3] is reported as 0.191 ± 0.0063. It also gave a growth [4] of 0.196 ± 0.0097 and a growth [5] of 0.156 ± 0.0062.

`CC[C@H](c1ccc(O)cc1)[C@@H](CC)c1ccc(O)cc1` [Hexestrol] gave a growth [1] of 0.048 ± 0.0092, a growth [2] of 0.0398 ± 0.00072 and a growth [3] of 0.0479 ± 0.0054. The growth [4] was 0.0459 ± 0.0019 and the growth [5] was 0.0616 ± 0.024.

For `CCN(CC)CC#CCOC(=O)C(O)(c1ccccc1)C1CCCCC1` (stereo not given) [Oxybutynin chloride], the growth [1] was 0.13 ± 0.067, the growth [2] was 0.167 ± 0.004 and the growth [3] was 0.131 ± 0.072. For the same compound, the growth [4] was 0.0668 ± 0.00052 and the growth [5] was 0.117 ± 0.0015.
